Screens (PubChem)
Only some compounds are listed: those with a hit (about 21% of all), similar ones and a draw of the others.
Pf growth 96h: inhibits malaria parasite growth, 96 h; Potency, µM (doses to about 28.7 µM), for the others: at the highest dose activity change, negative = inhibition, usual class: inhibitors; P. falciparum luciferase reporter growth, 96 h; hit rate 6.9% among 320,000; note: potency is the fitted concentration of half-maximal effect; % is set by controls: 0 for no effect and ±100 for the full control effect
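Readout is luminescence from an integrated firefly luciferase in P. falciparum. Red cells, 2% hematocrit and 0.05% parasitemia final, were cultured with compound through two parasite generations (96 hours) at 37 C, 5% CO2.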
Pf growth 48h: inhibits P. falciparum growth in the first generation, 48 h; P. falciparum luciferase growth in erythrocytes, 48 h; Potency, µM (highest dose often 28.7 µM), inactives show top-dose activity change, negative = inhibition, hits mostly inhibitors; hit rate 5.9% among 310,000; AID 504832; note: potency is the fitted concentration of half-maximal effect; % is set by controls: 0 for no effect and ±100 for the full control effect
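Luciferase-expressing parasites in RBCs, 2% Hct / 0.1% parasitemia final; RPMI 1640 + 0.5% Albumax; 37 C, 5% CO2, one generation; luminescence read-out, lower signal = inhibition.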
NS1 function inh: blocks influenza NS1 protein function; Potency, µM (series often up to 46.1 µM), for the others: at the highest dose activity, positive = more growth; hit rate 0.4% among 270,000; AID 2326; calls by dose curve; note: potency is the fitted concentration of half-maximal effect; actives are rising curves; nearly all actives have a fitted effect of over 50% in size
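OD600 was taken as the measure of yeast growth restored by compound in an NS1-expressing S. cerevisiae strain. Cells had been washed out of glucose medium and diluted 1:100 into galactose -URA medium, pH 6.0.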
CHX counter: counter-screen for Shiga toxin inhibitors: cycloheximide protein synthesis inhibition; cell reporter, cycloheximide protein synthesis inhibition counterscreen; max response, %; hit rate 12% among 300,000; AID 2314; in the data active = max response mostly above about 13%, no sharp cut-off; inactive = mostly below about 14%; note: read at 38.3 µM for the half of the compounds with a filed dose; 0% is about no effect
Shiga inhibitor: inhibitors of Shiga toxin in Vero cells | Vero cells, Shiga toxin protein synthesis inhibition reporter | inhibition, % at 38.7 µM | hit rate 9.2% among 290,000 | AID 2315; in the data active = inhibition mostly above about 28%, no sharp cut-off; inactive = mostly below about 43%; note: 0% is about no effect
The depositor's hits bear a star; i = inactive; ? = inconclusive; / = no result shown; ! = a repeat was not active; [ ] = remark or other dose. Unless noted, calls come from the whole dose curve; as a rule, active = well fitted inhibition curve with a large enough effect; inconclusive = small, poorly fitted or top-dose-only effect, or another doubt; inactive = no such curve, though single readings can be large or run the other way.

SMILES	Pf growth 96h	Pf growth 48h	NS1 function inh	CHX counter	Shiga inhibitor
COc1ccc(-c2cc(C(=O)N3CC(C)CC(C)C3)c3ccccc3n2)cc1 (configuration not stated)	3.7µM*	2.9µM*	/	/	/
CCOc1ccccc1NC(=O)C1COc2ccccc2O1 (configuration not stated)	?	?	-60%	9	22
CCc1nnc(NC(=O)CSc2ccc(-c3nc4ccc(C)cc4[nH]3)cn2)s1	?	81%	19%	32*	51*
CC(C)OCCCNC(=O)c1cn(C)c2ccc(S(=O)(=O)N(C)C3CCCCC3)cc2c1=O	?	-18%	11%	-2	1
N/C(=N\OC(=O)Cc1ccc(-c2ccccc2)cc1)c1ccccn1	-13%	108%	4%	36*	72*
COc1ccc(CNC(=O)CSc2nc3ccc(C)cc3[nH]2)cc1OC	?	-30%	2%	-4	-1
CC(OC(=O)c1snc(C(=O)NC2CCCCC2)c1N)C(=O)NC(C)(C)C (configuration not stated)	-23%	?	1%	-2	4
O=C(Cc1ccccc1)Nc1ccc(NC(=O)c2cccc(Cl)c2)cc1	-28%	10%	0%	-7	-18
O=C(CSc1nnc(Cc2ccccc2)o1)c1ccccc1	?	26%	-1%	32*	24
CCOc1ccc(NC(=O)c2cccc(NC(C)=O)c2)cc1S(=O)(=O)N1CCCC1	?	31%	/	/	/
COc1ccc(C(=O)Nc2cccc(/C(C)=N\NC(=O)c3ccoc3C)c2)cc1OC	-5%	-16%	-15%	45*	60*
O=S(=O)(Cc1ccc(Cl)cc1)Nc1ccc(Cl)cn1	-7%	27%	10%	11	25*
CC(C)CC(=O)OCC(=O)Nc1ccccc1Sc1ccccc1	19%	-22%	-2%	-3	7
Cc1nc2c(N=Nc3ccccc3F)c(N)nn2c(N)c1C#N	42%	53%	-4%	16*	8
CSc1ccc(NC(=O)Nc2ccccc2C(N)=O)cc1	132%	86%	10%	67*	74*
CC(=O)c1ccc(OCc2cc(C(=O)N(C)CCN3CCOCC3)no2)cc1	4%	?	-7%	16	25
COc1ccc(CCN2C(=O)c3ccccc3NC2c2cc(Cl)c(O)c(OC)c2)cc1 (configuration not stated)	5.2µM*	?	7%	-2	-6
Cc1onc(-c2ccccc2Cl)c1C(=O)N1CCN=C1SCc1cccnc1	2.1µM*	5%	-4%	10	-2
COc1ccccc1Nc1nc2nonc2[nH]c1=O	-33%	6%	-1%	11	-4
CCCCCOc1ccc(C(=O)CCC(=O)N2CCCC2)cc1	?	?	-11%	22*	51*
CCN(CC)Cc1c(O)ccc2cc(-c3nc4ccccc4n3C)c(=O)oc12	-5%	39%	5%	11*	9
CCc1cc2c(nc1CC)CCN(CC/C(C)=N/O[C@@H](C)c1cc(-c3c(C)cc(C)cc3C)no1)C2	7.4µM*	?	-72%	1	-14
Cc1ccc(C(=O)N/C(=C/c2cccs2)C(=O)N2CCCCCC2)cc1	-2%	-3%	-4%	6	-11
Cc1nnc(NC(=O)c2ccc(F)c(S(=O)(=O)N3CCCCC3)c2)s1	?	2%	-17%	-2	-5
CCOc1ccc(C(=O)NCC(c2cccs2)N(C)C)cc1OCC (configuration not stated)	-23%	-10%	-3%	2	-6
SMILES	Pf growth 96h	Pf growth 48h	NS1 function inh	CHX counter	Shiga inhibitor
O=C(NCc1ccc(CNC(=O)c2ccco2)cc1)c1ccco1	12µM*	-3%	7%	5	-13
COc1cc(CN2CCN(Cc3c[nH]c4ccccc34)CC2CCO)cc(OC)c1 (configuration not stated)	10µM*	-21%	25%	-1	-15
CN(Cc1ccccc1)C(=O)CCCn1c(=O)[nH]c2cc(Cl)ccc2c1=O	15µM*	/	-3%	-2	17
COc1ccccc1CCC(=O)OCC(=O)Nc1cccc(S(=O)(=O)N2CCOCC2)c1	46%	-10%	/	/	/
COc1ccc2[nH]c(C(=O)Nc3ccc4c(c3)OCO4)cc2c1	38%	87%	6%	53*	100*
CC(=O)N1CCN(c2ccc(NC(=O)c3cccc(Cl)c3Cl)cc2)CC1	52%	?	7%	-2	-1
CC(=O)c1ccc(OCCn2c(SCC(=O)O)nc3ccccc32)cc1	?	-15%	1%	-4	-5
CC(C)CN1CCNC(=O)C1CC(=O)NCc1cnn(-c2cccc(F)c2)c1 (configuration not stated)	-1%	-8%	15%	0	-5
Cc1cc(CC(=O)O)c(C)n1-c1ccc(Cl)cc1	11µM*	?	/	/	/
COc1cc(/C=N/Nc2ccc([N+](=O)[O-])cn2)cc(OC)c1O	-3%	6%	0%	25*	17
COc1ccc(OC)c(-n2c(=S)[nH]c3cc(C(=O)N(C)Cc4ccccc4)ccc3c2=O)c1	9.3µM*	?	/	-4	-10
O=C(c1cccnc1)N1CCCc2ccccc21	6%	-4%	4%	-7	-6
O=C(c1cc2cc(Br)ccc2o1)N1CCOCC1	1%	64%	-4%	19*	50*
CCOC(=O)Cn1nnnc1CN(CCc1ccccc1)Cc1cc2cc(CC)ccc2[nH]c1=O	?	/	1%	-5	-7
COc1ccccc1N1CCN(CCc2n[nH]c(=S)n2-c2ccccc2)CC1	0%[5.75 µM]	-3%	5%	-3	-2
CCOC(=O)Cc1[nH]nc2c1C(c1ccsc1)C(C#N)=C(N)O2 (configuration not stated)	28%	-3%	0%	-3	-3
CC(=O)NC(C)CCc1ccccc1 (configuration not stated)	22%	53%	3%	2	10
CNC(=O)N(O)C1N(/N=C/c2ccccc2OC)C(=S)SC1(C)C (configuration not stated)	13%	-9%	2%	-3	13
CCOC(=O)C1=C(C)N(C)C(=O)C1CC(=O)O (configuration not stated)	?	8%	?	-1	-19
CC(=O)c1cccc(OCc2cc(C(=O)N(C)CCC3CCOCC3)no2)c1	4%	2%	?	42*	68*
COc1cccc(C2/C(=C(\O)c3ccc4c(c3)OCCO4)C(=O)C(=O)N2CCCn2ccnc2)c1 (configuration not stated)	-9%	8%	-2%	8	0
O=C(NCCCn1ccnc1)/C(=C/c1ccco1)NC(=O)c1ccco1	21%	3%	2%	-1	1
CC(C)(C)c1ccc(C(=O)CCCSC2=C(C#N)C(c3ccco3)C3=C(CCCC3=O)N2)cc1 (configuration not stated)	20%	6.6µM*	?	4	-2
CC(CCc1ccccc1)NC(=O)CCC(=O)N1CCC(C(=O)O)CC1 (configuration not stated)	-17%	4%	6%	-3	/
CCOC(=O)c1c(C)[nH]c(C)c1C(=O)COC(=O)/C=C/c1ccc(Cl)cc1	9.3µM*	?	-14%	7	-10
SMILES	Pf growth 96h	Pf growth 48h	NS1 function inh	CHX counter	Shiga inhibitor
CCOC(=O)/C(C#N)=C/c1cn(CCOc2ccccc2)c2ccccc12	9.3µM*	14%	4%	0	-7
CCn1c(C)nc2cc(C(=O)NNC(=S)Nc3ccccc3)ccc21	90%	85%	0%	32*	71*
CCCOc1cccc(/C=N/NC(=O)c2csc(C)c2C)c1	?	/	1%	14	2
O=c1c2ccccc2nnn1CSc1nnc(-c2ccco2)o1	1.2µM*	-3%	-18%	20*	38
Cc1ccc(O)c(N=Nc2ccc(S(=O)(=O)N3CCOCC3)cc2)c1	?	5.2µM*	3%	8	15
CCCCCC(=O)N/N=C(\C)c1ccc(N2CCCCC2)cc1	?	0%	28%	48*	58*
NC1=NC(=Nc2ccc(Cl)cc2)c2ccccc21	-1%	-4%	-16%	47*	27
